# Measured values published in ChEMBL document CHEMBL2218924, “A broad activity screen in support of a chemogenomic map for kinase signalling research and drug discovery” (Biochem J, 2013).
# Legend:
# [1] = target: T1, Serine/threonine-protein kinase D2 (Homo sapiens) (UniProt Q9BZL6); conditions: at 1 µM
# T1 sequence (whole entry): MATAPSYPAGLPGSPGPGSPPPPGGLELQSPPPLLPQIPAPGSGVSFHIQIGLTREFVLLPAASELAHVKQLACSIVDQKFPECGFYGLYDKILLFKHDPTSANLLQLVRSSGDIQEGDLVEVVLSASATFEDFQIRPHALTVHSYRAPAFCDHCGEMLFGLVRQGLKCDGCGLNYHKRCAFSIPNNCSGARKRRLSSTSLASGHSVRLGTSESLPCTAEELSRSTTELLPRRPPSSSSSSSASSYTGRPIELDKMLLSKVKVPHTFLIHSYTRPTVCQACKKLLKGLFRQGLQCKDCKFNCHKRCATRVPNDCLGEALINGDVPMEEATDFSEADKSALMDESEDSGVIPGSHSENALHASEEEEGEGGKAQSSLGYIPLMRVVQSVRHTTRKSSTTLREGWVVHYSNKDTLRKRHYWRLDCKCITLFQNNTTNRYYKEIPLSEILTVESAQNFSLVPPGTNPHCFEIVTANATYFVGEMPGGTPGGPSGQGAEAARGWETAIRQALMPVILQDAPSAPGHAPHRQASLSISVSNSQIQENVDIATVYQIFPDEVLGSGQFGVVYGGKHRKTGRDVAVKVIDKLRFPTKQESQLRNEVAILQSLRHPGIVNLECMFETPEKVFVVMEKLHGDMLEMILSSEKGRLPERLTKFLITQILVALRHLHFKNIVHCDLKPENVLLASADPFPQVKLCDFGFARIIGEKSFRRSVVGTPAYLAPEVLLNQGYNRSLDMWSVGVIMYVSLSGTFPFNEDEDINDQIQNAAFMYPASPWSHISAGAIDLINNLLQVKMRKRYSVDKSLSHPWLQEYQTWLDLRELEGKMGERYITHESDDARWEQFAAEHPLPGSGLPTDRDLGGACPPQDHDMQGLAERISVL
# [2] = target: T1, Serine/threonine-protein kinase D2 (Homo sapiens); conditions: at 10 µM
# [3] = target: T2, cGMP-dependent protein kinase 1 (Homo sapiens) (UniProt Q13976); conditions: at 1 µM
# T2 sequence (whole entry): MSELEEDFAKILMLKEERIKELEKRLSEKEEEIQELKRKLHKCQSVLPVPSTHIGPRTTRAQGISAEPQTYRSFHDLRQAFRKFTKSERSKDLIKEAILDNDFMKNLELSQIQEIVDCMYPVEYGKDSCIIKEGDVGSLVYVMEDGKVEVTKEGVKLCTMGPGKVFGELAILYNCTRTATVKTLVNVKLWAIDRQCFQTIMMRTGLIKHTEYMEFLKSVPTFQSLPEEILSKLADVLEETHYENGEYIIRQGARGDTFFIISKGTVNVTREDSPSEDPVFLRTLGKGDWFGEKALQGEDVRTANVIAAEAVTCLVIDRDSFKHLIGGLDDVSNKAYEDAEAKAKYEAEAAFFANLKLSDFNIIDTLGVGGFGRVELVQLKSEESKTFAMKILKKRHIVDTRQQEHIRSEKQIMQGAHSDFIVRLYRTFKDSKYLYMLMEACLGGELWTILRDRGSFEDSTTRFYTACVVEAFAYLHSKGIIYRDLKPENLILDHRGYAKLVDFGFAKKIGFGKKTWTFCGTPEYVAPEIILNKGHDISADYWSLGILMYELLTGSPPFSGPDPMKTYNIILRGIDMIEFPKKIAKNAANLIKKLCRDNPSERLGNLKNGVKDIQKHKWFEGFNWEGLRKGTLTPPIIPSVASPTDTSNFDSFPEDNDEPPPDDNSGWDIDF
# [4] = target: T2, cGMP-dependent protein kinase 1 (Homo sapiens); conditions: at 10 µM
# [5] = target: T2, cGMP-dependent protein kinase 1 (Homo sapiens); conditions: at 1 µM; remark: listed apart in the source
# [6] = target: T2, cGMP-dependent protein kinase 1 (Homo sapiens); conditions: at 10 µM; remark: listed apart in the source
# [7] = target: Serine/threonine-protein kinase N2 (Homo sapiens) (UniProt Q16513); conditions: at 1 µM
# Sequence of Serine/threonine-protein kinase N2 (Homo sapiens) (Q16513 whole entry, looked up): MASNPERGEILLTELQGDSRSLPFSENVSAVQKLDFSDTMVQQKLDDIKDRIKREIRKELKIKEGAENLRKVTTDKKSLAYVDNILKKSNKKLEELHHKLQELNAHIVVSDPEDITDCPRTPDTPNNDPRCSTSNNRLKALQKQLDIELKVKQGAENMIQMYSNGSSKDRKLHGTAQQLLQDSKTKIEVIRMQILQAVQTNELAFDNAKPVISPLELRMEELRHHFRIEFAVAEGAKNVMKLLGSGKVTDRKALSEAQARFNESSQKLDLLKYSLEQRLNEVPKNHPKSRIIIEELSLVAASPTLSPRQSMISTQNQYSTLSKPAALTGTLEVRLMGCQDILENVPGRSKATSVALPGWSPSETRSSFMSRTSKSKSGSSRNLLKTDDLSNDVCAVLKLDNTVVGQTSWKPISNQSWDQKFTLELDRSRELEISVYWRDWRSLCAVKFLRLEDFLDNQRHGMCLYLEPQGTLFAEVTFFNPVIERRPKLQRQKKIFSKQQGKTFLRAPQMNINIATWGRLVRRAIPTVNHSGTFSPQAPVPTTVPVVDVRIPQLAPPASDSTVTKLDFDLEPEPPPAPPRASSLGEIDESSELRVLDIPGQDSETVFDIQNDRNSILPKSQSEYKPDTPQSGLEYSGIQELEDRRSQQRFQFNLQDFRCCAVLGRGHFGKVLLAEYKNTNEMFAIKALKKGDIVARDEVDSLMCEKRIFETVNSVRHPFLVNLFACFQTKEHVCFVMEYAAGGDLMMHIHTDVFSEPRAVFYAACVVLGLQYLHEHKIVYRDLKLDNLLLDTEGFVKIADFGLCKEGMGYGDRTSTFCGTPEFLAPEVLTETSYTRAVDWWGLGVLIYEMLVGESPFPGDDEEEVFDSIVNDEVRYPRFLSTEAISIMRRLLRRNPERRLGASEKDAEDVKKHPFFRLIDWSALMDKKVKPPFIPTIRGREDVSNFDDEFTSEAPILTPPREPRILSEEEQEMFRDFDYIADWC
# [8] = target: Serine/threonine-protein kinase N2 (Homo sapiens) (UniProt Q16513); conditions: at 10 µM
# [9] = target: Tyrosine-protein kinase FRK (Homo sapiens) (UniProt P42685); conditions: at 1 µM
# Sequence of Tyrosine-protein kinase FRK (Homo sapiens) (P42685 whole entry): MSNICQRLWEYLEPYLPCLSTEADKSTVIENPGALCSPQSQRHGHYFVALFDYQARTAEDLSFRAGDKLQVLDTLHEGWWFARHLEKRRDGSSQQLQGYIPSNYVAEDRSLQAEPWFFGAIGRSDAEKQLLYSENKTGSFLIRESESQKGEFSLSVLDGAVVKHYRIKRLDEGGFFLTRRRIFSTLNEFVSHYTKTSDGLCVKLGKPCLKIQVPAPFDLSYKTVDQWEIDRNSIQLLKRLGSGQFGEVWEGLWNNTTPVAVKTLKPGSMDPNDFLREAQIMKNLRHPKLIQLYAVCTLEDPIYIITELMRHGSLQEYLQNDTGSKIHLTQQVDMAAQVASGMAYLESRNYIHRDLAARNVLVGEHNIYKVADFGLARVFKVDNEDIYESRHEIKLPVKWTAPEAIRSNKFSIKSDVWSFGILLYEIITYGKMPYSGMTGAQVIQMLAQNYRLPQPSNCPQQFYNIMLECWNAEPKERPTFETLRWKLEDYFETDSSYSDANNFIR
# [10] = target: Tyrosine-protein kinase FRK (Homo sapiens) (UniProt P42685); conditions: at 10 µM
# [11] = target: Serine/threonine-protein kinase pim-1 (Homo sapiens) (UniProt P11309); conditions: at 10 µM
# Sequence of Serine/threonine-protein kinase pim-1 (Homo sapiens) (P11309 whole entry, looked up): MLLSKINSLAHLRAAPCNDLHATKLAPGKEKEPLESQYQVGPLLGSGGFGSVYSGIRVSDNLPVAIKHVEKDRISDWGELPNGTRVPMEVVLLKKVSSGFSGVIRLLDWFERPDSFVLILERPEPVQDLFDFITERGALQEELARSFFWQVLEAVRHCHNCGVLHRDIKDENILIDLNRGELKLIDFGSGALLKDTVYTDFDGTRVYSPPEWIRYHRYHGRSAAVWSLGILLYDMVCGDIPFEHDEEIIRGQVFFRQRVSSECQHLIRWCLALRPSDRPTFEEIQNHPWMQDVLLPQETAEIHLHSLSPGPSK
# [12] = target: Serine/threonine-protein kinase pim-2 (Homo sapiens) (UniProt Q9P1W9); conditions: at 1 µM
# Sequence of Serine/threonine-protein kinase pim-2 (Homo sapiens) (Q9P1W9 whole entry, looked up): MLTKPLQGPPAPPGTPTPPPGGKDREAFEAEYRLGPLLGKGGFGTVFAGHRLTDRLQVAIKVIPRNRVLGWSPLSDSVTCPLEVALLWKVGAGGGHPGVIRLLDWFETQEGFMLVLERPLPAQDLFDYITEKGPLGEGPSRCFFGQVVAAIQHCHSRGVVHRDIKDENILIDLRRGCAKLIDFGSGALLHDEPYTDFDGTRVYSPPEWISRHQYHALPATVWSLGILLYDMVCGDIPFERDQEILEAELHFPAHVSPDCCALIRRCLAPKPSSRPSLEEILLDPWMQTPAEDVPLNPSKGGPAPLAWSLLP
# [13] = target: Serine/threonine-protein kinase pim-3 (Homo sapiens) (UniProt Q86V86); conditions: at 1 µM
# [14] = target: Serine/threonine-protein kinase pim-3 (Homo sapiens) (UniProt Q86V86); conditions: at 10 µM
# [15] = target: T3, MAP kinase-activated protein kinase 5 (Homo sapiens) (UniProt Q8IW41); conditions: at 1 µM
# T3 sequence (whole entry): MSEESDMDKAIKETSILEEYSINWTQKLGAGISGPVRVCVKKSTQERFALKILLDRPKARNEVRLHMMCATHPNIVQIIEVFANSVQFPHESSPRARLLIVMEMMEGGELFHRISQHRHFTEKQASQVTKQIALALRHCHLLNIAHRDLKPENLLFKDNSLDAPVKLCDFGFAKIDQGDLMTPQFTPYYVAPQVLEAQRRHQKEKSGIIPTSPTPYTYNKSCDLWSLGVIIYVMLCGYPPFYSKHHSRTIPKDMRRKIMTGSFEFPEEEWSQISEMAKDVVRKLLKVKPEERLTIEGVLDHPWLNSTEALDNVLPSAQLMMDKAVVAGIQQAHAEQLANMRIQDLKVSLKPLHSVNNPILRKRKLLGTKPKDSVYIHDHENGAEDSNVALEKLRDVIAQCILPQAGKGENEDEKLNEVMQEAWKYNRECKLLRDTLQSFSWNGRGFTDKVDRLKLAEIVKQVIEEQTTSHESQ
# [16] = target: T3, MAP kinase-activated protein kinase 5 (Homo sapiens); conditions: at 10 µM
# [17] = target: T4, Phosphorylase b kinase gamma catalytic chain, liver/testis isoform (Homo sapiens) (UniProt P15735); conditions: at 1 µM
# T4 sequence (whole entry): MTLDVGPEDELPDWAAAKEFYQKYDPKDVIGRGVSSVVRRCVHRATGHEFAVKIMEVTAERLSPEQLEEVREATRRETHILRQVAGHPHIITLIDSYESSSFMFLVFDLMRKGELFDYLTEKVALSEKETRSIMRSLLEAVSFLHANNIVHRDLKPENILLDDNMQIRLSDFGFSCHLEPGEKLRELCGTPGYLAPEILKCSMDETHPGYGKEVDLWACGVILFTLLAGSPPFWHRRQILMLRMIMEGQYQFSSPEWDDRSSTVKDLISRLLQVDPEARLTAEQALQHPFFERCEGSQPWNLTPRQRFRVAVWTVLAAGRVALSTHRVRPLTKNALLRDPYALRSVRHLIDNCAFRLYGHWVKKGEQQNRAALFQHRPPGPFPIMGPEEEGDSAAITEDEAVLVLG
# [18] = target: T4, Phosphorylase b kinase gamma catalytic chain, liver/testis isoform (Homo sapiens); conditions: at 10 µM
# [19] = target: Serine/threonine-protein kinase pim-1 (Homo sapiens) (UniProt P11309); conditions: at 1 µM
# [20] = target: Serine/threonine-protein kinase pim-2 (Homo sapiens) (UniProt Q9P1W9); conditions: at 10 µM
Structure (SMILES),residual activity [1],residual activity [2],residual activity [3],residual activity [4],residual activity [5],residual activity [6],residual activity [7],residual activity [8],residual activity [9],residual activity [10],residual activity [11],residual activity [12],residual activity [13],residual activity [14],residual activity [15],residual activity [16],residual activity [17],residual activity [18],residual activity [19],residual activity [20]
COc1cc(OC)c(/C=C2\C(=O)Nc3ccccc32)c(OC)c1,108%,105%,97%,108%,83%,73%,99%,87%,90%,99%,75%,137%,81%,86%,,,,,,
CC(C)[C@H](CO)Nc1nc(Nc2cccc(Cl)c2)c2ncn(C(C)C)c2n1,,,,,,,,,59%,9%,68%,116%,87%,89%,102%,59%,122%,82%,100%,122%
O=c1[nH]c2ccccc2n1C1CCN(Cc2ccc(-c3nc4cc5[nH]cnc5cc4nc3-c3ccccc3)cc2)CC1,100%,108%,108%,110%,86%,97%,112%,115%,99%,107%,87%,85%,102%,97%,75%,37%,101%,53%,88%,98%
O=[N+]([O-])/C=C/c1ccc2c(c1)OCO2,105%,105%,107%,106%,101%,90%,102%,107%,105%,105%,85%,134%,101%,103%,85%,70%,105%,114%,79%,110%
O=C1NC(=O)c2c1c1c3ccccc3n3c1c1c2c2ccccc2n1C1CCC3O1,92%,90%,84%,73%,76%,74%,47%,25%,71%,66%,1%,6%,38%,45%,,,,,-2%,-2%
O=C1c2ccccc2-c2nc3nnnn3nc21,,,,,,,,,,,,104%,,,,,103%,120%,,108%
N/C(=N\[N+](=O)[O-])N/N=C\c1ccc(-c2cccc([N+](=O)[O-])c2)o1,,,,,,,,,,,,,88%,87%,,,,,,
CC(C)(C)c1cc(C=C(C#N)C#N)cc(Br)c1O,100%,105%,107%,,66%,60%,104%,117%,100%,76%,51%,,105%,104%,107%,65%,115%,106%,,
CCn1cnc2c(Nc3cccc(Cl)c3)nc(N[C@@H]3CCCC[C@@H]3N)nc21,97%,96%,92%,88%,89%,70%,80%,49%,43%,8%,23%,97%,57%,13%,119%,124%,78%,29%,94%,39%
